Unmarked numbers belong to inactive results. Inconclusive results are not listed. Calls of active or inactive are those of the source. Unless noted, calls follow the shape of the dose curve; as a rule, active = well fitted curve in the direction sought with a large enough effect in the repeat runs; inconclusive = weak or mixed curves; inactive = no such curve, though single readings can be large; an effect the other way counts as inactive or inconclusive.

Experimental findings from PubChem BioAssay (Tox21) are described below.

Test [1] is described as follows: A CellTox Green Cytotoxicity Assay to monitor cytotoxicity in HepG2 cells - 0 hour (AID 1224882). Also: nearly all actives have a fitted effect of over 35% in size. In outline: (§1)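 HepG2 cells, 600/well, preincubated 5 h with CellTox Green dye, then exposed to Tox21 compounds in DMSO at 37 C for up to 40 h. Dead-cell DNA fluorescence read at the indicated time point.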
Test [2] in a line: A CellTox Green Cytotoxicity Assay to monitor cytotoxicity in HepG2 cells - 32 hour (AID 1224883). Also: nearly all actives have a fitted effect of over 50% in size. The method in brief:
as §1

Test [3] in a line: A CellTox Green Cytotoxicity Assay to monitor cytotoxicity in HEK293 cells - 8 hour (AID 1224884). Also: nearly all actives have a fitted effect of over 35% in size. The method in brief: (§2)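 HEK293 cells, 600/well, were preincubated 5 hours and then exposed to compounds at 37 C for up to 40 hours. A cell-impermeant cyanine dye staining dead-cell DNA was read by fluorescence at 0, 8, 16, 24, 32 and 40 h time points.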
A short description of test [4]: qHTS RealTime-Glo MT Cell Viability Assay in HepG2 cells - 16 hour (AID 1224885). Also: nearly all actives have a fitted effect of over 50% in size. In outline: (§3)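 HepG2 suspension premixed with RealTime-Glo reagents is plated at 600 cells per well and left 5 h at 37 C/5% CO2. Compounds in DMSO then go in, and bioluminescence reflecting viable cell number is recorded over 40 h.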
A short description of test [5]: qHTS RealTime-Glo MT Cell Viability Assay in HEK293 cells - 24 hour (AID 1224886). Also: top concentration of the series differs between compounds; nearly all actives have a fitted effect of over 50% in size. In outline: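 Reads taken at 0, 8, 16, 24, 32 and 40 h from the same wells. HEK293 cells (600/well) carried RealTime-Glo reagents from seeding, with compound added after a 5 h settle at 37 C.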
The nature of test [6]: qHTS RealTime-Glo MT Cell Viability Assay in HEK293 cells - 8 hour (AID 1224887). Also: top concentration of the series differs between compounds; nearly all actives have a fitted effect of over 50% in size. The method in brief: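 600 cells/well were plated with the nonlytic NanoLuc/prosubstrate reagent, pre-incubated 5 h, then given 23 nL of compound in DMSO. Incubation at 37 C for 40 h, with luminescence from viable-cell-reduced substrate read repeatedly from 0 h.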
The nature of test [7]: A CellTox Green Cytotoxicity Assay to monitor cytotoxicity in HEK293 cells - 16 hour (AID 1224888). Also: nearly all actives have a fitted effect of over 35% in size. The method in brief: as §2
The nature of test [8]: qHTS RealTime-Glo MT Cell Viability Assay in HepG2 cells - 0 hour (AID 1224889). Also: nearly all actives have a fitted effect of over 50% in size. In outline:
as §3

A short description of test [9]: A CellTox Green Cytotoxicity Assay to monitor cytotoxicity in HepG2 cells - 8 hour (AID 1224890). Also: nearly all actives have a fitted effect of over 45% in size. In outline:
as §1

Test [10] is described as follows: qHTS assay to identify small molecule antagonists of the estrogen receptor alpha (ER-alpha) signaling pathway using the BG1 cell line in the presence of 0.1 nM 17-beta-estradiol - cell viability counter screen (AID 1259241). Also: nearly all actives have a fitted effect of over 40% in size. The method in brief:
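Live-cell protease activity (CellTiter-Fluor fluorescence, 30 min) was read in the same wells after VM7Luc4E2 cells had been exposed to compounds with 0.1 nM 17beta-estradiol for 22 hr at 37C.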

The nature of test [11]: qHTS assay to identify small molecule antagonists of the androgen receptor (AR) signaling pathway using the MDA cell line in the presence of 0.5 nM R1881 - cell viability counter screen (AID 1259242). Also: nearly all actives have a fitted effect of over 45% in size. In outline: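 MDA-kb2 cells (MMTV-luciferase, AR/GR responsive) were treated with compounds plus 0.5 nM R1881 (final) for 16 hr at 37C, 0% CO2. Viability was then read in the same wells as live-cell protease fluorescence (CellTiter-Fluor, 30 min).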

Test [12] deals with Androgen receptor (Homo sapiens) (UniProt P10275). In words: qHTS assay to identify small molecule antagonists of the androgen receptor (AR) signaling pathway using the MDA cell line in the presence of 0.5 nM R1881 (AID 1259243). Also: nearly all actives have a fitted effect of over 50% in size. Also: potency is read from the fitted curve at half-maximal effect. In outline:
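MDA-kb2 cells (MMTV-luciferase, responsive to AR and GR) at 3,000/well, rested 5 h at 37C, 0% CO2, then given compounds plus 0.5 nM R1881 (final) for 16 hr. Luciferase read with ONE-Glo after 30 min at room temperature.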

A short description of test [13]: qHTS assay to identify small molecule phospholipidosis (PLD) inducers (AID 1259344; active = well fitted curve in the direction sought with a large enough effect; an effect the other way counts as inactive or inconclusive). In outline:
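HepG2 cells grown on collagen I take up LipidTOX Red while exposed to compound for 24 h; after fixation they are imaged at 20x and pit metrics are extracted.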

A short description of test [14]: qHTS assay to identify small molecule HDAC inhibitors (AID 1259364). Also: top concentration of the series differs between compounds; nearly all actives have a fitted effect of over 45% in size. The method in brief:
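Wild-type HCT-116 cells, plated overnight at 37 C, exposed to compounds 2 hr at 37 C; luminogenic HDAC-Glo substrate then added 30 min at room temperature. Luminescence reports relative endogenous class I/II HDAC activity.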

Test [15] can be described thus: qHTS assay to identify small molecule HDAC inhibitors - cell viability counter screen (AID 1259365). In outline:
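HCT-116 (wild type), 1,500 cells/well, overnight 37C/5% CO2; compound in DMSO 2hr; CellTiter-Glo 30min RT; luminescence read.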

Test [16] in a line: qHTS assay to identify small molecule agonists of the sonic hedgehog signaling (Shh) pathway - cell viability counter screen (AID 1259366). Also: nearly all actives have a fitted effect of over 50% in size. The method in brief: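 CellTiter-Fluor fluorescence read-out, 1 hr at 37C, added after 23hr compound exposure. Cells: 3T3 Gli1-Luc, an NIH/3T3 clone with stably integrated Gli1-Luc reporter, plated 4hr before compound.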
Test [17] in a line: qHTS assay to identify small molecule antagonists of the sonic hedgehog signaling (Shh) pathway - cell viability counter screen (AID 1259367). Also: nearly all actives have a fitted effect of over 55% in size. In outline: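 After a 4 hr settling period, 3T3 Gli1-Luc cells were treated with DMSO-dissolved chemicals and conditioned medium, kept 24 hr at 37C in 5% CO2, and assayed for viability by CellTiter-Fluor fluorescence following 1 hr reagent incubation.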

Test [18] in a line: qHTS assay to identify small molecule agonists of the sonic hedgehog signaling (Shh) pathway (AID 1259368; calls by dose curve;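 also: NIH/3T3-derived 3T3Gli1-Luc cells carrying a stable Gli1-driven firefly luciferase reporter; series mostly up to about 92 µM; nearly all actives have a fitted effect of over 15% in size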). The method in brief:
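NIH/3T3-derived 3T3Gli1-Luc cells with stably integrated Gli1-driven firefly luciferase, 2,000 cells/well, compounds added after 4 hr. Incubated 24 hr at 37C, 5% CO2; luminescence read after 30 min with luciferase reagent at room temperature.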

Test [19] can be described thus: qHTS assay to identify small molecule antagonists of the sonic hedgehog signaling (Shh) pathway (AID 1259369; calls by dose curve; also: nearly all actives have a fitted effect of over 45% in size). The method in brief:
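NIH/3T3-derived Gli1-Luc reporter cells plated 4 h, dosed with compound, then stimulated with conditioned medium for 24 h at 37 C. Firefly luciferase luminescence read after 30 min with detection reagent at room temperature.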

Test [20] deals with Estrogen receptor (Homo sapiens) (UniProt P03372). Briefly: qHTS assay to identify small molecule antagonists of the estrogen receptor alpha (ER-alpha) signaling pathway using the BG1 cell line in the presence of 0.1 nM 17-beta-estradiol (AID 1259244). Also: nearly all actives have a fitted effect of over 50% in size. In outline: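 VM7Luc4E2 cells (endogenous full-length ER-alpha, 4×ERE-luciferase), kept 5 days in phenol red-free, charcoal-stripped FBS medium; 4,000 cells/well. Compounds added with 0.1 nM (final) 17beta-estradiol, 22 hr at 37C; luminescence read with ONE-Glo after 30 min.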
Estrogen receptor (Homo sapiens), sequence (P03372 whole entry, looked up): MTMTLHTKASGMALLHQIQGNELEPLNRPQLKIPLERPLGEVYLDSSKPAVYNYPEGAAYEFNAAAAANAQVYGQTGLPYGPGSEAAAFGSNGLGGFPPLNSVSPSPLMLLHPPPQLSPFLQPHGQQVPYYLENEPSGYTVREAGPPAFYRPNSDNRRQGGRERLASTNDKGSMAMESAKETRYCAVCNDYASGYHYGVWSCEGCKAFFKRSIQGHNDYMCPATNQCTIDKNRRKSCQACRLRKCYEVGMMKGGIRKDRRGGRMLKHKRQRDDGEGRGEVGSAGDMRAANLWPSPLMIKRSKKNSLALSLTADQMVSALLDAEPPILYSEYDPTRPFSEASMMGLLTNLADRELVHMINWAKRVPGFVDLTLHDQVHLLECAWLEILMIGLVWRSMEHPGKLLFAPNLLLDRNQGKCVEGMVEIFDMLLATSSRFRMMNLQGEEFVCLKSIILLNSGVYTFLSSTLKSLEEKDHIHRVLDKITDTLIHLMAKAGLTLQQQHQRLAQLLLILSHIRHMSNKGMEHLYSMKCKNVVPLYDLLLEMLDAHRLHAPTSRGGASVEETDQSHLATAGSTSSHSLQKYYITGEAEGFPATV

Androgen receptor (Homo sapiens), sequence (P10275 whole entry, looked up): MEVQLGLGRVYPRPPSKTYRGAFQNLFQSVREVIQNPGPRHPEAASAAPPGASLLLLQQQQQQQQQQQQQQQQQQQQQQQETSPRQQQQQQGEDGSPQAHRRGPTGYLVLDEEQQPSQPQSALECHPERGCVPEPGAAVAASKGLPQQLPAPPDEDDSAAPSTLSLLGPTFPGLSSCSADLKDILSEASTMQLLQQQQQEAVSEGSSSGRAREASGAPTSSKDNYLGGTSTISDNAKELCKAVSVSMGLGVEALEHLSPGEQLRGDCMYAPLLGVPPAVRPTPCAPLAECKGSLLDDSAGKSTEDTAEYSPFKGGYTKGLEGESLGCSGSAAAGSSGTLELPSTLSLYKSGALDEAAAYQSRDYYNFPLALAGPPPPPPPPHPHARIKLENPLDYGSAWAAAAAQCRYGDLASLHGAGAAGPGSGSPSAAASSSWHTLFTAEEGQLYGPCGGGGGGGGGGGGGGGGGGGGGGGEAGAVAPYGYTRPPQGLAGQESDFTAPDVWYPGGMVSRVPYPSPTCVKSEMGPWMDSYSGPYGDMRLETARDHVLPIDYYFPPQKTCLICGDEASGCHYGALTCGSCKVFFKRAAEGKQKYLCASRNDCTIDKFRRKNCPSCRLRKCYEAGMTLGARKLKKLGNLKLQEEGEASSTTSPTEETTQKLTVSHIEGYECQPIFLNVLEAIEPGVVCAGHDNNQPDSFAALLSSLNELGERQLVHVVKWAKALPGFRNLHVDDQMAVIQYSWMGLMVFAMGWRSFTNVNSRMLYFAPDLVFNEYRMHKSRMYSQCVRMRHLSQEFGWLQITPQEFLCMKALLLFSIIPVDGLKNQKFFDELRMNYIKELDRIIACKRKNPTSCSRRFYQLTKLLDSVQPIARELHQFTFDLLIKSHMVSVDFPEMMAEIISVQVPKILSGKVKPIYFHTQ

Regarding `CC[N+](CC)(CC)CCOc1cccc(OCC[N+](CC)(CC)CC)c1OCC[N+](CC)(CC)CC`, the Potency entry in test [1], in [2], in [5], in test [6], in test [8] and in test [12] was “inactive” in each case. The Potency result in test [14], in test [16], in [17] and in test [19] was “inactive” each time. Also, the outcome in test [3], in [4], in test [7], in test [9], in test [10] and in test [11] was inactive. Also, the compound was classed as inactive in test [13], in [15] and in [18].
For `CC1=NS(=O)(=O)c2cc(Cl)ccc2N1`, the Potency entry in [1], in test [2], in [5], in test [6], in [8] and in test [14] was “inactive” each time. In addition, the Potency entry in [16], in [17] and in test [19] was “inactive” in each case. Besides, the outcome in test [3], in test [4], in [7], in [9], in test [10] and in [11] was inactive. Also, the outcome in test [20], in test [13], in test [15] and in [18] was inactive.
In the case of `CC(=O)N1C[C@H](O)C[C@H]1C(=O)O`, the Potency entry in [1], in test [2], in [5], in [6], in [8] and in test [12] was “inactive” throughout. Further, the Potency entry in [14], in test [16], in [17] and in test [19] was “inactive” each time. The compound was called inactive in test [3], in test [4], in [7], in test [9], in test [10] and in test [11]. Further, the outcome in [20], in test [13], in test [15] and in [18] was inactive.
As to `Cc1ccc(-c2ccccc2C#N)cc1`, the Potency entry in [1], in test [2], in [5], in [6], in test [8] and in test [14] was “inactive” each time. Moreover, the Potency entry in [16], in test [17] and in test [19] was “inactive” throughout. Also, the compound was classed as inactive in [3], in test [4], in test [7], in test [9], in [10] and in test [11]. Besides, the outcome in test [20], in [15] and in test [18] was inactive. In addition, in [12], the Potency is 11.9 µM (active).
Consider `CC(C)c1ccc2ncccc2c1`, for which the Potency result in test [1], in test [2], in test [5], in test [6], in test [8] and in test [14] was “inactive” throughout. For the same compound, the Potency entry in test [16], in [17] and in [19] was “inactive” each time. Also, the call in test [3], in test [4], in [7], in test [9], in test [10] and in test [11] was inactive. Besides, the result in [20], in test [15] and in [18] was inactive.
Turning to `N[C@H](C(=O)O)[C@@H](O)c1ccc(O)c(O)c1`, the Potency result in test [1], in test [2], in test [5], in test [6], in [8] and in test [14] was “inactive” in each case. In addition, the Potency entry in [16] and in test [19] was “inactive” in each case. In addition, the call in [3], in test [4], in test [7], in test [9], in [10] and in test [11] was inactive. Also, the outcome in test [20] and in test [13] was inactive.
Take `CCC(C)(CCCC(C)C)OC(C)=O` (centres undefined): the Potency entry in test [1], in test [2], in [5], in [6], in test [8] and in test [14] was “inactive” in each case. For the same compound, the Potency result in test [16], in test [17] and in test [19] was “inactive” each time. The result in test [3], in test [4], in test [7], in [9], in test [10] and in test [11] was inactive. Further, the outcome in test [20], in test [15] and in test [18] was inactive.
